HEK293 tox – cytotoxicity in counter-screen for GLP-1R inverse agonists; HEK293 cAMP-luciferase reporter cells, luminescence, 24 h; Potency, µM (series often up to 38.3 µM), for the others: at the top dose activity change, negative = inhibition, actives largely listed as inhibitors; hit rate 0.13% among 410,000; AID 624418;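 also: loss of luciferase light is scored as toxicity; % is scaled to controls: 0 for no effect and ±100 for the full control effect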
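1536-well qHTS counterscreen of the MLSMR; 200 cells/uL, 12 h pre-incubation, 23 nL cpd, 24 h at 37 deg C 5% CO2, luciferase detection reagent, 12 min RT, luminescence. Inhibition = undesired.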
TrxR1 substrate – substrates of rat thioredoxin reductase 1. Potency, µM (titrated, usually from 114 µM), for inactives: at the top dose activity change, negative = substrate turnover. O89049. hit rate 0.01% among 390,000. purified TrxR1 substrate turnover, NADPH consumption readout; also: % is scaled to controls: 0 for no effect and ±100 for the full control effect; nearly all actives have a fitted effect of over 50% in size
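Rat TrxR1, dispensed at 90 nM, was prereduced with 400 uM NADPH (final) for 5 min at ~22 deg C, then incubated with compound 15 min before 400 uM selenite. A first-read NADPH fluorescence drop versus no-compound background flagged substrates.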
GLP1R ag – GLP-1 receptor (human) agonism | hit rate 0.007% among 380,000 | HEK293 GLP-1R CRE-luciferase, luminescence, 4-6 h; cells express a hypersensitive GLP-1R form | Potency, µM (top dose mostly 45.6 µM), for inactives: at the top dose activation, hits mostly activators | P43220; also: % of control where 0% means no effect
Target sequence (P43220 whole entry, looked up): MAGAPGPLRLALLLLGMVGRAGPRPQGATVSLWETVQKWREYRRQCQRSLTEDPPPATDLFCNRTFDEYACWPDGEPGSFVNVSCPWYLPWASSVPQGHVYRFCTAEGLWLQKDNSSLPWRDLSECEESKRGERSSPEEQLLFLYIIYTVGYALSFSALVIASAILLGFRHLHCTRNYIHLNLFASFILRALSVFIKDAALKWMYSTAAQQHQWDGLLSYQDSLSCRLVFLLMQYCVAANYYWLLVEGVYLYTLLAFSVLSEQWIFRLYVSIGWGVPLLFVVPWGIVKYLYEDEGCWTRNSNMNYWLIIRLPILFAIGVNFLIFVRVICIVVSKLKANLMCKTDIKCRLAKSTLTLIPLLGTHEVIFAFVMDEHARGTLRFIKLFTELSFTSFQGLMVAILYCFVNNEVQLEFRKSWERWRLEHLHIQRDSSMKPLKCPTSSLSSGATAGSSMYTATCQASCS
TrxR1 inh – blocks rat thioredoxin reductase 1. O89049. recombinant rTrxR1, NADPH fluorescence consumption, selenite substrate. Potency, µM (series often up to 114 µM), for the others: top-dose activity change, negative = inhibition, actives largely listed as inhibitors. hit rate 1% among 390,000. AID 588453; also: % is scaled to controls: 0 for no effect and ±100 for the full control effect; nearly all actives have a fitted effect of over 65% in size
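Rat TrxR1 (90 nM in the dispensed reagent) was pre-reduced with 400 uM NADPH for 5 min at room temperature, then incubated with compound for 15 min. After 400 uM selenite was added, NADPH fluorescence (Ex 340/Em 450 nm) was followed for 8 min.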
mIDH1 inhibitor – blocks human mutant IDH1 R132H enzyme; O75874; hit rate 0.093% among 390,000; Potency, µM (top dose mostly 76.6 µM), inactives show at the highest dose activity change, negative = inhibition, most hits filed as inhibitors; AID 602179; IDH1-R132H enzyme, NADPH consumption, diaphorase/resazurin fluorescence; also: % is scaled to controls: 0 for no effect and ±100 for the full control effect; nearly all actives have a fitted effect of over 65% in size
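IDH1-R132H (0.5 ug/mL dispensed) in pH 7.5 Tris buffer was preincubated 30 min with compound, then given a substrate mix of 0.016 mM NADPH and 2 mM alpha-KG for 80 min at room temperature; remaining NADPH was read by diaphorase/resazurin fluorescence.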
GLP1R inv ag – GLP-1 receptor (human) inverse agonism | AID 624417 | P43220 | hit rate 1.6% among 410,000 | HEK293 GLP-1R CRE-luciferase, luminescence, 24 h; GLP-1R form is constitutively active | Potency, µM (doses to about 38.3 µM), without a hit: at the highest dose activity change, negative = inhibition, usual class: inhibitors; also: % is scaled to controls: 0 for no effect and ±100 for the full control effect; nearly all actives have a fitted effect of over 55% in size
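Luminescence readout: a drop in cAMP-driven luciferase signal flags inverse agonism at a constitutively active GLP-1R stably expressed in HEK293. Compound exposure lasted 24 hr at 37 deg C, 5% CO2.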
* hit, by the source's call; [ ] = another dose, or the depositor's remark. The list is not random: actives were taken first. Their share in the collection is about 2.7%. Calls follow the shape of the dose curve; as a rule, active = well fitted curve in the direction sought with a large enough effect; inconclusive = small, poorly fitted or top-dose-only effect, or another doubt; inactive = no such curve, though single readings can be large; an effect the other way counts as inactive or inconclusive. Potency is read from the fitted curve at half-maximal effect.

CCCN(C(=O)c1cc(-c2ccco2)nc2ccccc12)c1c(N)n(Cc2ccccc2)c(=O)[nH]c1=O was read as HEK293 tox -7.4%, TrxR1 substrate 2.3%, GLP1R ag -9.7%, TrxR1 inh 28.2µM*, mIDH1 inhibitor -6.3% and GLP1R inv ag 6.5%.
Cc1cc(C)c2sc(N(CCN(C)C)C(=O)CCS(=O)(=O)c3ccccc3)nc2c1 was read as HEK293 tox inconclusive, TrxR1 substrate -0.6%, GLP1R ag 0.3%, TrxR1 inh inconclusive, mIDH1 inhibitor 1.4% and GLP1R inv ag inconclusive.
Screening OC1=C(O)c2nc3cc(F)ccc3nc21 returned HEK293 tox 2.2%, TrxR1 substrate -1.8%, GLP1R ag -4.5%, TrxR1 inh 1.58µM*, mIDH1 inhibitor 10.5% and GLP1R inv ag 13.4%.
For COC(=O)N/N=C/c1cc(Cl)c(OCc2ccccc2F)c(OC)c1 the results were HEK293 tox -15.8%, TrxR1 substrate -12.4%[57.1 µM], GLP1R ag 9.0%, TrxR1 inh 35.2%[57.1 µM], mIDH1 inhibitor 14.2% and GLP1R inv ag 10µM*.
For O=C(CC1CCCC1)Nc1ccc(Cl)c(S(=O)(=O)N2CCOCC2)c1 the results were HEK293 tox -1.4%, TrxR1 substrate -3.2%, GLP1R ag -4.8%, TrxR1 inh -12.6%[57.1 µM], mIDH1 inhibitor -11.3% and GLP1R inv ag 8.91µM*.
`O=C(NCCCO)c1ccc2nc(-c3ccco3)c(-c3ccco3)nc2c1` gave HEK293 tox 229.8%, TrxR1 substrate -8.6%, GLP1R ag 8.0%, TrxR1 inh 2.82µM*, mIDH1 inhibitor 17.2% and GLP1R inv ag 29.5%.
For COc1ccc(OC)c(NC(=O)c2nc(S(=O)(=O)Cc3ccccc3)ncc2Cl)c1 the results were HEK293 tox 21.7%, TrxR1 substrate -1.2%, GLP1R ag 7.7%, TrxR1 inh 3.55µM*, mIDH1 inhibitor 28.4% and GLP1R inv ag -7.6%.
For N=c1c(S(=O)(=O)c2ccc(Cl)cc2)cc2c(=O)n3ccccc3nc2n1CC1CCCO1 (configuration not stated) the results were HEK293 tox 4.2%, TrxR1 substrate -8.4%, GLP1R ag -0.2%, TrxR1 inh -11.9%, mIDH1 inhibitor 4.2% and GLP1R inv ag 3.4%.
For Cc1ccc(-c2nc3cc(C)c(Br)c(C)n3c2Cc2cccc(Cl)c2)cc1 the results were HEK293 tox 2.8%, GLP1R ag -1.2% and GLP1R inv ag 8.7%.
`O=C(Nc1ccccn1)C1(c2ccccc2)CCCC1` gave HEK293 tox -15.0%, TrxR1 substrate 11.5%, GLP1R ag -11.8%, TrxR1 inh 32.7%, mIDH1 inhibitor 4.9% and GLP1R inv ag inconclusive.
`Cc1ccc(S(=O)(=O)N2CCCCC2)cc1NC(=O)Cn1ncc(Cl)c(Cl)c1=O` gave HEK293 tox inconclusive, TrxR1 substrate 9.2%, GLP1R ag -13.7%, TrxR1 inh 50.1µM*, mIDH1 inhibitor 14.5% and GLP1R inv ag 10µM*.
For Cc1ccc(C)c(Cn2c3ccccc3c3cnn(CC(=O)NC(C)c4ccccc4)c(=O)c32)c1 (configuration not stated) the results were HEK293 tox -9.5%, TrxR1 substrate 13.7%, TrxR1 inh 33.0%, mIDH1 inhibitor 0.3% and GLP1R inv ag -19.2%.
For O=C(COc1ccccc1Cl)Nc1ccc2nc(SCC(=O)N3CCOCC3)sc2c1 the results were HEK293 tox 1.5%, TrxR1 substrate 0.4%, TrxR1 inh 10.0%, mIDH1 inhibitor -4.5% and GLP1R inv ag 13.2%.
`CC(C)=C1C(=O)NN(c2cccc(Cl)c2)C1=O` gave HEK293 tox -6.8%, TrxR1 substrate 7.8%[57.1 µM], GLP1R ag -0.4%, TrxR1 inh -1.4%[57.1 µM], mIDH1 inhibitor 6.8% and GLP1R inv ag 10µM*.
For CN(CC(=O)Nc1c(Cl)cccc1Cl)C(=O)C1CSC2(C)CCC(=O)N12 (configuration not stated) the results were HEK293 tox -2.0%, TrxR1 substrate -4.8%, GLP1R ag -1.4%, TrxR1 inh -3.0%, mIDH1 inhibitor 5.5% and GLP1R inv ag 3.9%.
For CCC(C)n1c(SCC(=O)Nc2cc(C)on2)nc2ccccc2c1=O (configuration not stated) the results were HEK293 tox -25.3%, TrxR1 substrate -2.4%, GLP1R ag 0.1%, TrxR1 inh 4.1%, mIDH1 inhibitor 3.0% and GLP1R inv ag inconclusive.
CC(=O)c1cccc(NC(=S)NC(=O)c2ccccc2)c1 was read as HEK293 tox -6.8%, TrxR1 substrate 0.1%, GLP1R ag -0.7%, TrxR1 inh 35.5µM*, mIDH1 inhibitor 6.1% and GLP1R inv ag 0.3%.
For C=C(C)CNC(=S)N/N=C/C1=CCC2CC1C2(C)C (configuration not stated) the results were HEK293 tox inconclusive, TrxR1 substrate -3.6%, GLP1R ag 0.2%, TrxR1 inh -4.1%, mIDH1 inhibitor 2.9% and GLP1R inv ag 5.01µM*.
`CCN(CC)c1ccc(C=Nc2ccc(C)cc2C)c(O)c1` gave HEK293 tox -4.4%, TrxR1 substrate -17.4%[57.1 µM], GLP1R ag 3.9%, TrxR1 inh 22.1%[57.1 µM], mIDH1 inhibitor 8.7% and GLP1R inv ag -18.6%.
For CC1CC=C(c2ccccc2)C(=S)N1 (configuration not stated) the results were HEK293 tox inconclusive, TrxR1 substrate 6.0%[57.1 µM], GLP1R ag 1.5%, TrxR1 inh -11.2%[57.1 µM], mIDH1 inhibitor 0.9% and GLP1R inv ag 10µM*.
Screening CCOc1ccc(C2=Nn3c(nnc3-c3ccc(OC)cc3)SC2)cc1 returned HEK293 tox -18.0%, TrxR1 substrate -2.5%, GLP1R ag 10µM*, TrxR1 inh -4.4%, mIDH1 inhibitor -0.7% and GLP1R inv ag 0.0%.
Screening O=C(C1CCN(CCCc2ccccc2)CC1)N(CCc1ccccc1)Cc1ccccc1 returned HEK293 tox inconclusive, TrxR1 substrate -8.0%, GLP1R ag -1.7%, TrxR1 inh -11.6%, mIDH1 inhibitor 2.0% and GLP1R inv ag 10µM*.
`CC1=C(C(N)=O)C(c2cccs2)n2ncnc2N1` (configuration not stated) gave HEK293 tox 6.7%, TrxR1 substrate 21.0%, GLP1R ag -0.3%, TrxR1 inh 20.1%, mIDH1 inhibitor -2.8% and GLP1R inv ag 16.1%.
Screening O=C(/C=C\Nc1cccc(F)c1)c1ccc2c(c1)OCO2 returned HEK293 tox 6.2%, TrxR1 substrate -8.5%, GLP1R ag -4.4%, TrxR1 inh -3.9%, mIDH1 inhibitor 2.5% and GLP1R inv ag 10µM*.
Screening C=CCOc1ccccc1/C=N/NC(=O)c1ccc(Cl)cc1Cl returned HEK293 tox -19.6%, TrxR1 substrate -6.1%, GLP1R ag 7.6%, TrxR1 inh -11.9%, mIDH1 inhibitor 9.2% and GLP1R inv ag inconclusive.
For COc1ccc2ccccc2c1CN1CCN(C(=O)c2ccccc2)CC1 the results were HEK293 tox -7.8%, TrxR1 substrate -7.0%[57.1 µM], GLP1R ag -2.6%, TrxR1 inh -58.4%, mIDH1 inhibitor 9.8% and GLP1R inv ag 10µM*.

Screening results (PubChem BioAssay)
